# Measurements reported in PubChem BioAssay AID504692 (The Scripps Research Institute Molecular Screening Center, 2011).
# The campaign covered roughly 340,000 compounds. About 2,000 (0.59%) were called active. No stated cut-off is given here; in the data, active means activation mostly above about 9.5% (no sharp cut-off); inactive means mostly below about 7.6%. Only a selection was taken, and actives are over-represented in it overall.
# Molecular target: 5-hydroxytryptamine receptor 5A (Homo sapiens) (UniProt P47898)
# Assay: HTR5A agonists in luminescence cell assay, primary screen, counter-screen for OPRM1-OPRD1 heterodimer agonist project, full-deck HTS (AID 504692);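 further: 0% = cells with vehicle only and 100% = reference agonist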
# Details: cell-based, at 9.3 µM, hits give high values
# 5-hydroxytryptamine receptor 5A (Homo sapiens), sequence (P47898 whole entry, looked up): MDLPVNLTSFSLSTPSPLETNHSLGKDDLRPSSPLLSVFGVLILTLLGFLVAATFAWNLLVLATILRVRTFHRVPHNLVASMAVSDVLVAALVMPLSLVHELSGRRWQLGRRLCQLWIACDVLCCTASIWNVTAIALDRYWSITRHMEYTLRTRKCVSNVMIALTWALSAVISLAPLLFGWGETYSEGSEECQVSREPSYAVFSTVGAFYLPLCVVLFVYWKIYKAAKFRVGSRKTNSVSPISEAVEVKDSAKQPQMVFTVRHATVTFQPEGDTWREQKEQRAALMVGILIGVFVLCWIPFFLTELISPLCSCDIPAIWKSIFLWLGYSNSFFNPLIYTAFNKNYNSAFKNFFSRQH
row,SMILES,activation
1,Cc1cccc(OCCC(=O)Nc2ccccc2C(N)=O)c1,1.89% (inactive)
2,CC1(C)Cc2cccc(OCC(=O)NCc3ccccc3)c2O1,0.71% (inactive)
3,COc1ccc(-c2nc(CS(=O)(=O)CC(=O)NCc3cccc(Br)c3)c(C)o2)cc1,4.07% (inactive)
4,Cc1c(C2=CCN(S(=O)(=O)c3ccc(Cl)cc3)CC2)c2ccccc2n1C,1.24% (inactive)
5,CN(Cc1ccco1)S(=O)(=O)c1nnc(NC(=O)c2ccccc2)s1,2.57% (inactive)
6,CNC(=O)c1c(NC(NC(=O)c2ccco2)C(=O)c2ccc(Cl)cc2)sc2c1CCCC2 (stereo not given),-4.03% (inactive)
7,COc1ccc(Cl)cc1NC(=O)C(C)N1CCc2ccccc21 (stereo not given),1.38% (inactive)
8,CCOC(=O)c1c(-c2ccc(C)cc2C)csc1NC(=O)CSc1nnnn1C,0.24% (inactive)
9,COc1cc2ccccc2cc1C(=O)N(CCN(C)C)c1nc2c(F)cccc2s1,0.73% (inactive)
10,COCCCn1c(-c2cccs2)nc2nc3ccccc3nc21,-0.51% (inactive)
11,COc1cccc(CNCc2ccc3c(c2)OCO3)c1,9.7% (inactive)
12,C=C(C)CSc1nnc(-c2ccc(C)cc2)n1N,-0.48% (inactive)
13,NS(=O)(=O)c1ccc(CNC(=S)NC(=O)c2ccco2)cc1,-0.69% (inactive)
14,COc1ccc(CNc2nccs2)cc1,-2.48% (inactive)
15,COc1ccccc1C(=O)Nc1cccc(C(=O)N2CCOCC2)c1,3.58% (inactive)
16,O=C(CNCc1ccco1)Nc1cc(S(=O)(=O)N2CCOCC2)ccc1N1CCCC1,16.7% (active)
17,Cc1cccc(C)c1OC(=O)CSc1nnc(-c2ccccc2)o1,11% (active)
18,CC(C)(C)NS(=O)(=O)CC12CCC(CC1=O)C2(C)C (stereo not given),3.18% (inactive)
19,CC[C@]12c3[nH]c4ccc(Cl)cc4c3CCN1C(=O)[C@@H](CC(=O)NCCCOC)C[C@@H]2C(=O)N1CCN(C(=O)c2ccco2)CC1,-0.61% (inactive)
20,O=C(COC(=O)c1n[nH]c2ccccc12)Nc1ccccc1Br,-1.79% (inactive)

row,SMILES,activation
1,Cc1ccc2c(C)c(C(=O)N3CCC(N4CCC(C(=O)NC5CC5)CC4)CC3)oc2c1,-4.49% (inactive)
2,COc1ccccc1CNC(=O)C1CCCN(S(=O)(=O)c2cccc3cccnc23)C1 (stereo not given),-3.07% (inactive)
3,Cc1ccc(C)c(Cn2nnc3c(=O)[nH]c(C(=O)Nc4ccc(F)cc4)nc32)c1,-2.89% (inactive)
4,Cc1ccc(C(=O)N/C(=C/c2ccco2)C(=O)NCCc2c[nH]c3ccccc23)cc1C,20.3% (active)
5,CCN1CCN(C(=O)C2CCN(S(=O)(=O)c3cc(Cl)ccc3Cl)CC2)CC1,1.91% (inactive)
6,O=C(CCNS(=O)(=O)c1ccccc1C(F)(F)F)NCc1ccc2c(c1)OCO2,-3.01% (inactive)
7,CCSc1nc(O)c(C(c2cccc(OC)c2)c2c(O)nc(SCC)[nH]c2=O)c(=O)[nH]1,6.11% (inactive)
8,Cc1ccc(C2=N/C(=C\c3ccc(OS(=O)(=O)c4ccc(C)cc4)cc3)C(=O)O2)cc1,0.86% (inactive)
9,O=C(Cc1ncc(C(F)(F)F)cc1Cl)Nc1cccc(Br)c1,-3.41% (inactive)
10,CSc1nc2sc3c(c2c(=O)[nH]1)CCc1ccccc1-3,12.1% (active)
11,CCn1nc(C(=O)OCC(=O)N2c3ccccc3CC2C)c2ccccc2c1=O (stereo not given),36.7% (active)
12,CCc1cc2c(NC3CCCC3)ncnc2s1,0.57% (inactive)
13,OC(COCCC12CC3CC(CC(C3)C1)C2)CN1CCCCC1 (stereo not given),3.12% (inactive)
14,Cc1nn(Cc2ccc(Cl)cc2)c(Cl)c1/C=N/NC(=O)c1cccnc1,4.12% (inactive)
15,O=C(O)COc1ccc(/C=N/O)cc1Br,1.32% (inactive)
16,CCn1c2c(c3ccc(OC)cc31)CCCC2=O,2.01% (inactive)
17,C/C=C/C(=O)OCC(=O)Nc1ccc(F)cc1Cl,6.73% (inactive)
18,COCCCN1C(=O)c2ccc(C(=O)Nc3ccc(OC)cc3OC)cc2C1=O,-0.44% (inactive)
19,CCOc1ccc(CCNC(=O)CCc2nnc3ccc(N4CCCC4)nn23)cc1OCC,-0.94% (inactive)
20,O=C(NNS(=O)(=O)c1ccc([N+](=O)[O-])cc1)C1CCCCC1,-4.2% (inactive)

row,SMILES,activation
1,CCOC(=O)N1CCC(Nc2c(NCCCN3CCN(c4ccc(OC)cc4)CC3)c(=O)c2=O)CC1,-0.13% (inactive)
2,NC(=O)C1(C(N)=O)OC1c1ccc(Cl)cc1Cl (stereo not given),3.12% (inactive)
3,O=C(COC(=O)CSc1nnc(-c2ccc(Cl)cc2)o1)Nc1cc(Cl)cc(Cl)c1,0.33% (inactive)
4,CC(C)CNC(=O)c1cc(-c2ccc(Br)cc2)on1,5.27% (inactive)
5,CNC(=S)NNC(=O)c1sccc1OCc1ccccc1,6.65% (inactive)
6,Cc1ccc(NC(=S)NC(NC(=O)Cc2cccc3ccccc23)C(Cl)(Cl)Cl)cc1 (stereo not given),26.7% (active)
7,CCc1cc2c(N3CCN(c4nnc(CC)s4)CC3)ncnc2s1,10.4% (active)
8,O=S(=O)(c1ccc(Sc2nnc3ccccn23)nc1)N1CCOCC1,2.94% (inactive)
9,Cc1oc2c(F)c(F)c(F)c(F)c2c1S(=O)(=O)Nc1cccc(C(F)(F)F)c1,16.5% (active)
10,CCN(CC)S(=O)(=O)c1cccc(NC(=O)c2ccc(S(=O)(=O)N3CCCC3)cc2)c1,13.2% (active)
11,COc1ccc(C(CCN(Cc2ccc(OC)c(OC)c2)C(=O)CCl)c2ccccc2)cc1 (stereo not given),44.4% (active)
12,COc1cccc(OCC(O)CNC(=O)c2oc3c(C)c(C)ccc3c2C)c1 (stereo not given),0.14% (inactive)
13,CCOc1ccccc1NC(=O)CCS(=O)(=O)c1cccc2nsnc12,6.16% (inactive)
14,COc1ccc(N2CCN(C(=O)Cn3cnc4sc(C)c(S(=O)(=O)N5CCOCC5)c4c3=O)CC2)cc1,-1.42% (inactive)
15,COc1ccc2c(CC(=O)OCC(=O)Nc3ccccc3[N+](=O)[O-])coc2c1,-1.41% (inactive)
16,Cc1onc(C(=O)Nc2ccc3c(c2)OCO3)c1[N+](=O)[O-],14.2% (active)
17,COCCC(=O)N1CCC(Oc2ccc(C(=O)NCc3ccon3)cc2)CC1,1.64% (inactive)
18,CCCNC(=S)N1CCCC(c2nc3ccccc3[nH]2)C1 (stereo not given),2.29% (inactive)
19,CCN(C(=O)CSc1nnc(-c2ccncc2)o1)c1ccccc1,-1.64% (inactive)
20,COC(=O)c1cc(S(=O)(=O)N2CCN(c3cc(C)ccc3C)CC2)c[nH]1,14.8% (active)
